Results: ChEMBL document CHEMBL3988442, “University of Dundee, Small-Polar-MMV Screening Library” (2021)
For some assays here: Entries with a potency or affinity are not part of this list.

Assays:
Parameters in all cases: scale not given: direction of the effect not stated beside the values
[1] = molecular target: Protein translocase subunit SecA (Escherichia coli (strain K12)) (UniProt P10408); assay: Assay to Identify E. coli SecA ATPase Inhibitors; format: functional; conditions: 30 µM
[2] = molecular target: T1, Ubiquitin-activating enzyme e1, putative (Leishmania donovani (strain BPK282A1)) (UniProt E9BSI1); assay: Leishmania donovani Ubiquitin Activating Enzyme (LdE1); format: functional; conditions: 30 µM
T1 sequence (whole entry): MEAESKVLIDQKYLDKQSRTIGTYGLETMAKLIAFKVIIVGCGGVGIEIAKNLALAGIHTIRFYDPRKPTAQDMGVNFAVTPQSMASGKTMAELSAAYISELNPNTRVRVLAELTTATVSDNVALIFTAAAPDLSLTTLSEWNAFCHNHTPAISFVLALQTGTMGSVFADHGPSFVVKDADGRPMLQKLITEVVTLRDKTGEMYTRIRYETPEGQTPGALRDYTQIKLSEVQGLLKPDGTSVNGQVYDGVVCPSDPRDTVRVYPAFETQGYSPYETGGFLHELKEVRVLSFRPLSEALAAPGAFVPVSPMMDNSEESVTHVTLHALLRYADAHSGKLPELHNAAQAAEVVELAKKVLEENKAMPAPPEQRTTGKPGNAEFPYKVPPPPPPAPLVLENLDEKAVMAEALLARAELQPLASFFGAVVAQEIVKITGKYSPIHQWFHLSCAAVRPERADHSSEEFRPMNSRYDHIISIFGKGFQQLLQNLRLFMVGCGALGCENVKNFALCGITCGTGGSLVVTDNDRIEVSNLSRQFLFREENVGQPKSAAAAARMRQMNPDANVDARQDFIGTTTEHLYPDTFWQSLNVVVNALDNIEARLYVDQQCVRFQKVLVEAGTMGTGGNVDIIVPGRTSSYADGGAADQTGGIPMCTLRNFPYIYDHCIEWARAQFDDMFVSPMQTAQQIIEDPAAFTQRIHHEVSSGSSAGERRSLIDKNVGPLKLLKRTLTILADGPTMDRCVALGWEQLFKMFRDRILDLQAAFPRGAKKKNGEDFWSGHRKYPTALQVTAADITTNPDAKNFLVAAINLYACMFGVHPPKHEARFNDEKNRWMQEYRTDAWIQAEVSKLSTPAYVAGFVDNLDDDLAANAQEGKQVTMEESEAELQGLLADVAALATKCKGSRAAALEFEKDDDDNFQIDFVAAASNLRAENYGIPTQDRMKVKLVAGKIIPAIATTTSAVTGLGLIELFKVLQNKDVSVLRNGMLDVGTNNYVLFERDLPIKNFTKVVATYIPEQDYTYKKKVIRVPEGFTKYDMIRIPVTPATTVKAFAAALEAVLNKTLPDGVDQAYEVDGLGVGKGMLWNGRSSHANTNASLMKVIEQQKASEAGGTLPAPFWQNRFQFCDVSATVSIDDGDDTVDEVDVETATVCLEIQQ

[3] = molecular target: AMP-activated protein kinase, AMPK (Homo sapiens) (UniProt P54646+O43741+P54619+Q9UGJ0+Q9Y478+Q13131+Q9UGI9); assay: AMP-dependent Kinase enzyme assay. An in vitro enzyme assay that detects ADP turnover that is directly proportional to AMPK activity. This uses naive AMPK that is activated during the assay with MK-8722; format: functional; conditions: 30 µM
[4] = molecular target: Sialic acid-binding Ig-like lectin 9 (Homo sapiens) (UniProt Q9Y336); assay: Hs-Siglec9 ALPHAscreen SOP 20170721; conditions: 10 µM
Trypanosoma cruzi = assay: Trypanosoma cruzi phosphomannomutase and mannose-1-phosphate guanylyltransferase assay; format: functional; conditions: 10 µM
[5] = molecular target: T2, Arginase-2, mitochondrial (Homo sapiens) (UniProt P78540); assay: in vitro enzyme assay to detect the production of urea directly proportional to the activity of Arginase II; format: functional; conditions: 33.3 µM; also: in the data most compounds retested in dose-response had high values
T2 sequence (whole entry): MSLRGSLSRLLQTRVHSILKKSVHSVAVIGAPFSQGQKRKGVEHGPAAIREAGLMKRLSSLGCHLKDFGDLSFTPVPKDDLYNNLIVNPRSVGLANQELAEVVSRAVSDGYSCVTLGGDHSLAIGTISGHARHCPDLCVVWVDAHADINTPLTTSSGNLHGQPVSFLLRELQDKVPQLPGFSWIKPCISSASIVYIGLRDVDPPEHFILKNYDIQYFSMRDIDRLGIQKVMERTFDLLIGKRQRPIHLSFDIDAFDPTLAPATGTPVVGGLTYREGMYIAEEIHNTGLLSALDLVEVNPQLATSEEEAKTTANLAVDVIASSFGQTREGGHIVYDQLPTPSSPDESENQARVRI

[6] = molecular target: T3, Proteasome subunit beta (Trypanosoma cruzi) (UniProt O96673); assay: Trypanosoma cruzi proteasome chymotrypsin-like activity (TcProtChymo) assay.; also: in the data most compounds retested in dose-response had high values; format: functional; conditions: 9.37 µM
T3 sequence (whole entry): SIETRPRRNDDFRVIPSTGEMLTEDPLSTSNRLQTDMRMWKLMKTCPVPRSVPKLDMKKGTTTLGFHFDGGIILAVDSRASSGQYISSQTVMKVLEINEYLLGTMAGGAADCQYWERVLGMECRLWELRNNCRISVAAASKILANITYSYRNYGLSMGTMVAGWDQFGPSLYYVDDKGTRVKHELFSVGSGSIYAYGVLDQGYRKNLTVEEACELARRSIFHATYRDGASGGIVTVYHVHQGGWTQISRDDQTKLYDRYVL

Homo sapiens = organism: Homo sapiens; assay: To identify inhibition of the IFN signalling (Jak-Stat) pathway via expression of an eGFP reporter gene under the control of an IFN-stimulated response element (ISRE) containing MxA promoter.; format: functional; conditions: 30 µM
[7] = molecular target: T4, Tyrosyl-tRNA synthetase, putative (Trypanosoma cruzi (strain CL Brener)) (UniProt Q4DSP6); assay: Trypanosoma cruzi tyrosyl tRNA synthetase (TcYRS) _High Tyrosine SOP; format: functional; conditions: 30 µM; also: in the data most compounds retested in dose-response had high values
T4 sequence (whole entry): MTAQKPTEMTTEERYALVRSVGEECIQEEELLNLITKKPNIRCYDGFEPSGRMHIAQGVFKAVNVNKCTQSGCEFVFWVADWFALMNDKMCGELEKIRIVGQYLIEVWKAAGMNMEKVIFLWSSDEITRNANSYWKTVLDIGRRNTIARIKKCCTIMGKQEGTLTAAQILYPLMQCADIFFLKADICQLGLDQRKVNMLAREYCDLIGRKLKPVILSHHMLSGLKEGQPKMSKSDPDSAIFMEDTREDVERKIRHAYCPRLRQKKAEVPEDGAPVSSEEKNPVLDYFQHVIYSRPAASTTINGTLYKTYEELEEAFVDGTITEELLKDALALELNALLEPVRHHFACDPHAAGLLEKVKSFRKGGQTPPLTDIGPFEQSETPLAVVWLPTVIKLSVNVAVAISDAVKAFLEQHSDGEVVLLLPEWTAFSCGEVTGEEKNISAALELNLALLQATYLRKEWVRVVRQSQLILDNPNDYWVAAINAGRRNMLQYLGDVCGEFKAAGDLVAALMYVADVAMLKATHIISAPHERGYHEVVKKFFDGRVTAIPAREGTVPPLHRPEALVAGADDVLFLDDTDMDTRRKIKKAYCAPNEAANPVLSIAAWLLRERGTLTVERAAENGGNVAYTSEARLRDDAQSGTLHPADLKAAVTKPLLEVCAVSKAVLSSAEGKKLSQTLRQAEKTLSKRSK

[8] = molecular target: T4, Tyrosyl-tRNA synthetase, putative (Trypanosoma cruzi (strain CL Brener)); assay: Trypanosoma cruzi tyrosyl tRNA synthetase (TcYRS) SOP; format: functional; conditions: 30 µM
[9] = molecular target: Chromo domain-containing protein 1 (Saccharomyces cerevisiae (strain ATCC 204508 / S288c) (Baker's yeast)) (UniProt P32657); assay: ScCHD-1 Enzyme Inhibition Assay; format: functional; conditions: 30 µM; also: in the data most compounds retested in dose-response had high values
Chain of Chromo domain-containing protein 1 (Saccharomyces cerevisiae (strain ATCC 204508 / S288c) (Baker's yeast)) (P32657 whole entry, the tested form may be a part): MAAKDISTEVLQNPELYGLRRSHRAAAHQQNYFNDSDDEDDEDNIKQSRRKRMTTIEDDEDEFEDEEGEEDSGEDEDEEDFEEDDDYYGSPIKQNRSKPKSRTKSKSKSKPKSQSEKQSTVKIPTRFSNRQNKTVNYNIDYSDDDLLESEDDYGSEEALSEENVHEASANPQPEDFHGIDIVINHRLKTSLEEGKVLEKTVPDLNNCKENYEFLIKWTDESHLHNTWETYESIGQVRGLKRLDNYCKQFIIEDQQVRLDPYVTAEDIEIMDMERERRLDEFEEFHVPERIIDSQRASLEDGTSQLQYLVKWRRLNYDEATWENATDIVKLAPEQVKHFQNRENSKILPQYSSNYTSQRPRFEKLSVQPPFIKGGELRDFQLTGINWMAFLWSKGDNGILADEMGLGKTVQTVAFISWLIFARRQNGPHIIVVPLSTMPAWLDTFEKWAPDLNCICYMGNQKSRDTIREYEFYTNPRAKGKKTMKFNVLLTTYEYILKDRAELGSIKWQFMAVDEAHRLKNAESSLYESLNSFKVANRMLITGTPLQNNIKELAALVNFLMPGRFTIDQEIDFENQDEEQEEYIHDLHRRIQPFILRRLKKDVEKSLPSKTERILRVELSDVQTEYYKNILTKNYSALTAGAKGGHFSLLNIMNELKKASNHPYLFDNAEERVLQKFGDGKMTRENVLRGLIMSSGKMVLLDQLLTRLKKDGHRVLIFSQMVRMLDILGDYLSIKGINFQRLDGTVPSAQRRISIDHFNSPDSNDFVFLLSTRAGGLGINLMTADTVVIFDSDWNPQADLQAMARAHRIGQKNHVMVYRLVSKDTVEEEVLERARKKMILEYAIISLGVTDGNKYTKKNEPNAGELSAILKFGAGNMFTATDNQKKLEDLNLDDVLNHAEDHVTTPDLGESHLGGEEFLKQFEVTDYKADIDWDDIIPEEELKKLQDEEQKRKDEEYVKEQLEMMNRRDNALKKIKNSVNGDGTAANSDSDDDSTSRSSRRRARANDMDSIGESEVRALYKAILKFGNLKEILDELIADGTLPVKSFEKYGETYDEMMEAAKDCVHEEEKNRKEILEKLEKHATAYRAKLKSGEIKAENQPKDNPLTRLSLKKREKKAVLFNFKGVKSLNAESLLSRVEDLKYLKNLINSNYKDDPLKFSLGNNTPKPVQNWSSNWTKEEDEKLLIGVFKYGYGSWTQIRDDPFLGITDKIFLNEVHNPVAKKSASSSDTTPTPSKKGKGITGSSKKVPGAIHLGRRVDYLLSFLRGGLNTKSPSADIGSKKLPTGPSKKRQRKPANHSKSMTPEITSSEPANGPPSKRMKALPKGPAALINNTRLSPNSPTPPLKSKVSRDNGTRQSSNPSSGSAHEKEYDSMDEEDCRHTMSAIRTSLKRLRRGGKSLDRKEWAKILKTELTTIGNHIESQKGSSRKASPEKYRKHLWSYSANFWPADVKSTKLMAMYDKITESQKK

Chain of Protein translocase subunit SecA (Escherichia coli (strain K12)) (P10408 whole entry): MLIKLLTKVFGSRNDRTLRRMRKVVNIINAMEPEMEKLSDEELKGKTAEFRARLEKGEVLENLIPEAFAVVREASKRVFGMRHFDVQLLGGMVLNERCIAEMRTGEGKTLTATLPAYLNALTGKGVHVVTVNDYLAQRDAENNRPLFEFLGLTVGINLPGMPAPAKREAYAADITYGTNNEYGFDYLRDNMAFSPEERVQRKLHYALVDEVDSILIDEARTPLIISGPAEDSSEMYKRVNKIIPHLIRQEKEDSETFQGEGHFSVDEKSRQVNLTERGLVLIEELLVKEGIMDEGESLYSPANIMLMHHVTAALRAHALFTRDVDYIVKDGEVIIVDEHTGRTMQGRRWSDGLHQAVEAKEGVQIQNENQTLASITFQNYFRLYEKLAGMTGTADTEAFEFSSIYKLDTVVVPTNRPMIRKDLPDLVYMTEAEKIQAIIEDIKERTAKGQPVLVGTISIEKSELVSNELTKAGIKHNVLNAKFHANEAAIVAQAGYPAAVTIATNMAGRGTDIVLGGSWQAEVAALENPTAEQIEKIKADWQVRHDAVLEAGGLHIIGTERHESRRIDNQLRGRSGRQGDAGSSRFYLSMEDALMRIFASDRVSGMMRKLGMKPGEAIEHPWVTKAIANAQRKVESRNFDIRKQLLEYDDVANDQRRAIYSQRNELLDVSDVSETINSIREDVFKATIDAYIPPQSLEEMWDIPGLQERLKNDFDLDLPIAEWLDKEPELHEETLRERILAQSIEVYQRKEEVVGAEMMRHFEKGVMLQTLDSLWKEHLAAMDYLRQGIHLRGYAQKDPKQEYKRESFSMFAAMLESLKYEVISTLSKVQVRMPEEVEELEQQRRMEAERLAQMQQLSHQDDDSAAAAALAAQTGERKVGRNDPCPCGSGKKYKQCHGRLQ
Chain of Sialic acid-binding Ig-like lectin 9 (Homo sapiens) (Q9Y336 whole entry): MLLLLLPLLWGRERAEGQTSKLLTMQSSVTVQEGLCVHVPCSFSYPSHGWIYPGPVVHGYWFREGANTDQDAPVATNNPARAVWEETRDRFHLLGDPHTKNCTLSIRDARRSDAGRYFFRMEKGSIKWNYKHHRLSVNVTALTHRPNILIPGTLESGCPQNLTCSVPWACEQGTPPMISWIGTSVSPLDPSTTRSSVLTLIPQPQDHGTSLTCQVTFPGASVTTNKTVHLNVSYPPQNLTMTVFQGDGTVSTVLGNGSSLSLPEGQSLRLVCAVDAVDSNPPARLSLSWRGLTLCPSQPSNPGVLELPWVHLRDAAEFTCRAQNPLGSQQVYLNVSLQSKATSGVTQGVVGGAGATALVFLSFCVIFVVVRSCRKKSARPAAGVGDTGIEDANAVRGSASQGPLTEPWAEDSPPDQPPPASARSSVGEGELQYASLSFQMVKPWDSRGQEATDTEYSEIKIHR

| SMILES | Percent Effect [1] | Percent Effect [2] | Percent Effect [3] | Percent Effect [4] | Percent Effect (Trypanosoma cruzi) | Percent Effect [5] | Percent Effect [6] | Percent Effect (Homo sapiens) | Percent Effect [7] | Percent Effect [8] | Percent Effect [9] |
| --- | --- | --- | --- | --- | --- | --- | --- | --- | --- | --- | --- |
| CN(C)C[C@H]1OC[C@@H]2CCN(C(=O)c3cccn3C)C[C@@H]21 | -3.89% | 0% | -8% | 19.3% | 4.59% | 9.18% | 6.44% | 4.8% | 6.45% | 13.6% | -6.04% |
| CCN1CCN(c2ncc(-c3cc(C)no3)c(-c3ccc(C)s3)n2)CC1 | -2.83% | 4.05% | 7.99% | 2.04% | -5.34% | -4.41% | 2.18% | -6.45% | 6.45% | 11.7% | -15.6% |
| O=C(CCNC(=O)c1ccoc1)Nc1c(F)cccc1F | 0.646% | 18.2% | -4.32% | 5.34% | -2.84% | 4.42% | 18.8% | 14% | 6.67% | 21.2% | -3.32% |
| COc1c(CNCCNC(=O)c2ccc(C)cc2)c(C)nn1C | -5.75% | 13.5% | -5.83% | 19.1% | 6.96% | -2.4% | 5.57% | -9.3% | 7.92% | 28.1% | -7.35% |
